Measured values taken from the supplement of paper PMC6555819.

Experiments:
Assay in all cases: PBM binding z-score (relative to random genomic background probes); higher = stronger binding; sequences stand for … in GC…GCGATTGACAGCGTAGAATGAAGG
[1] = test system: FXR:RXRa (NR concentration 270 nM, RXRa partner concentration 90 nM)
Procedure, shortened: (§1)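 Custom Agilent 4×180K protein-binding microarrays carried double-stranded probes. Their 34-nt variable regions held direct-repeat seeds, single-nucleotide variants, half-site ablations and random human genomic background sequences. Arrays were incubated 1 h with ligand-free nuclear receptor dimers in PBS pH 7.4, 2% milk, 0.02% Triton X-100, 1 mM DTT, 0.2 mg/mL BSA and 0.4 mg/ml salmon testes DNA. Antibodies against each partner (one per run) detected binding, and scanned fluorescence was regression-normalized. Binding z-scores use random background probes as reference.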

[2] = test system: LXRa:RXRa (NR concentration 270 nM, RXRa partner concentration 90 nM)
Procedure, shortened: as §1

[3] = test system: LXRa homodimer (NR concentration 270 nM)
Procedure, shortened: as §1

[4] = test system: LXRb:RXRa (NR concentration 270 nM, RXRa partner concentration 90 nM)
Procedure, shortened: as §1

[5] = test system: LXRb homodimer (NR concentration 270 nM)
Procedure, shortened: as §1

[6] = test system: PPARa:RXRa (NR concentration 270 nM, RXRa partner concentration 90 nM)
Procedure, shortened: as §1

[7] = test system: PPARg:RXRa (NR concentration 180 nM, RXRa partner concentration 90 nM)
Procedure, shortened: as §1

[8] = test system: PPARg:RXRa 270nM:90nM, anti-RXR (NR concentration 270 nM, RXRa partner concentration 90 nM)
Procedure, shortened: as §1

[9] = test system: PPARg:RXRa 30nM:10nM, anti-RXR (NR concentration 30 nM, RXRa partner concentration 10 nM)
Procedure, shortened: as §1

[10] = test system: PPARg:RXRa 90nM:30nM, anti-RXR (NR concentration 90 nM, RXRa partner concentration 30 nM)
Procedure, shortened: as §1

[11] = test system: PPARg:RXRa DBDmut IVT, anti-RXR (DBD mutation: RXRa K156A/R161A, NR concentration 270 nM, RXRa partner concentration 90 nM)
Procedure, shortened: as §1

[12] = test system: PPARg:RXRa IVT, anti-PPARg (NR concentration 270 nM, RXRa partner concentration 90 nM)
Procedure, shortened: as §1

[13] = test system: PPARg DBDmut:RXRa IVT, anti-PPARg (DBD mutation: PPARg1 K132A/R137A, NR concentration 270 nM, RXRa partner concentration 90 nM)
Procedure, shortened: as §1

[14] = test system: PPARg DBDmut IVT, anti-PPARg (DBD mutation: PPARg1 K132A/R137A, NR concentration 270 nM)
Procedure, shortened: as §1

[15] = test system: PPARg homodimer (NR concentration 180 nM)
Procedure, shortened: as §1

[16] = test system: PXR:RXRa (NR concentration 270 nM, RXRa partner concentration 90 nM)
Procedure, shortened: as §1

[17] = test system: PXR homodimer (NR concentration 270 nM)
Procedure, shortened: as §1

[18] = test system: RARa:RXR (NR concentration 270 nM, RXRa partner concentration 90 nM)
Procedure, shortened: as §1

[19] = test system: RARa homodimer (NR concentration 270 nM)
Procedure, shortened: as §1

[20] = test system: RARb:RXRa (NR concentration 270 nM, RXRa partner concentration 90 nM)
Procedure, shortened: as §1

Sequence | PBM binding z-score [1] | PBM binding z-score [2] | PBM binding z-score [3] | PBM binding z-score [4] | PBM binding z-score [5] | PBM binding z-score [6] | PBM binding z-score [7] | PBM binding z-score [8] | PBM binding z-score [9] | PBM binding z-score [10] | PBM binding z-score [11] | PBM binding z-score [12] | PBM binding z-score [13] | PBM binding z-score [14] | PBM binding z-score [15] | PBM binding z-score [16] | PBM binding z-score [17] | PBM binding z-score [18] | PBM binding z-score [19] | PBM binding z-score [20]
CTCGAAAAGTCGGTTGAGGTGAGTATACGGATAA | 0.673 | 0.0454 | -0.319 | -4.02e-05 | -0.053 | 0.458 | -0.07 | -0.172 | 0.085 | -0.0769 | -0.249 | 0.59 | -0.0972 | -0.5 | 0.0605 | -0.0703 | -0.0272 | 1.45 | 0.0114 | 0.371
CAGCCTAGGTCAGGGCCAGGATAGGAGGAACGTT | 1.84 | 0.87 | -0.49 | 0.522 | -1.06 | 2.04 | 0.835 | 1.15 | -0.0382 | 0.556 | 1.16 | 1.82 | -0.747 | -1.27 | 0.00488 | 0.262 | -0.967 | 0.879 | -0.655 | 3.49
GCATATAGGTAATACAAGGTGAAAGACCGATTGT | 1.32 | 2.31 | 0.0608 | 0.571 | -0.236 | 1.46 | 1.65 | 1.57 | 0.368 | 0.978 | 3.84 | 3.44 | 0.445 | 0.718 | 0.0891 | 0.523 | -0.102 | 1.49 | 0.624 | 0.568
ATCTCCAGGTAAGACTCAGTTCAGTGAAGAACGC | 0.579 | 0.595 | 0.65 | 0.641 | 0.696 | 0.265 | 0.0991 | 0.41 | 0.426 | 0.596 | 0.285 | 0.513 | 0.311 | 1.43 | 1.51 | 1.38 | 1.36 | 0.454 | 0.892 | 0.446
CGAACTAGGTCATTGACATGACAGTGAATAGTAA | 5.2 | 3.24 | 0.582 | 2.31 | -0.197 | 4.88 | 7.61 | 6.52 | 3.97 | 6.29 | 8.34 | 8.44 | 3.7 | 2.52 | 1.93 | 1.45 | -0.208 | 2.28 | 0.896 | 3.62
ATATGTAGGTTACATCCGGATCATTCAGGCTATG | 0.642 | 3.17 | 0.493 | 1.65 | 0.498 | 3.35 | 5.19 | 4.14 | 1.64 | 3.4 | 7.7 | 7.49 | 3.14 | 2.67 | 1 | 0.73 | 0.559 | 1.04 | 0.899 | 1.05
CCTATTAGTTGACCATAAAGGCAACCGAAGCTCG | 0.384 | 0.566 | 0.992 | 0.76 | 0.816 | -0.0568 | 0.377 | 0.275 | 0.147 | 0.00767 | 0.277 | 0.572 | 0.612 | 1.06 | 1.55 | 0.343 | 1.08 | 0.436 | 2.45 | 0.404
ATCACTAGGTAAAGTTCAGTGAAAGATCGATAGA | 0.984 | 1.7 | 1.43 | 1.17 | 0.688 | 2.22 | 2.59 | 3.38 | 1.45 | 2.7 | 3.89 | 3.29 | 1.1 | 0.944 | 1.33 | 1.91 | 1.73 | 1.48 | 1.19 | 2.7
GCATATAGGTAATACAAGGTTAAAGTCCGATTGT | 0.589 | 5.43 | 4.13 | 2.63 | -0.0858 | 2.39 | 1.69 | 1.5 | 0.655 | 0.992 | 4.38 | 3.23 | 0.799 | 0.913 | 1.39 | 2.6 | 0.613 | 2.53 | 0.428 | 0.87
